Test results from PubChem BioAssay (NCATS).
Results filed as inconclusive are left out. The source made the active and inactive calls. Calls follow the shape of the dose curve; as a rule, active = well fitted curve in the direction sought with a large enough effect; inconclusive = small, poorly fitted or top-dose-only effect, or another doubt; inactive = no such curve, though single readings can be large; an effect the other way counts as inactive or inconclusive.

Tests used:
Hek293T = assay: Primary qHTS to identify gynecologic anti-cancer compounds using libraries of approved drugs and bioactive compounds (AID 1345084); conditions: Gynecologic cancer cell panel viability, ATPlite luminescence, 48 h, control line for the selectivity index; series mostly up to 57.5 µM; also: nearly all actives have a fitted effect of over 55% in size
Outline: (§1)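 Cytotoxicity screen measuring ATP content by luciferase luminescence. Each compound is applied at five concentrations for 48 h at 37 C with 5% CO2.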

JEG-3 = assay: as above; conditions: Gynecologic cancer cell panel viability, ATPlite luminescence, 48 h; series mostly up to 57.5 µM
Outline: as §1

OV90 = assay: as above; conditions: Gynecologic cancer cell panel viability, ATPlite luminescence, 48 h; series mostly up to 57.5 µM
Outline: as §1

PA-1 = assay: as above; conditions: Gynecologic cancer cell panel viability, ATPlite luminescence, 48 h; series mostly up to 57.5 µM
Outline: as §1

SKOV3 = assay: as above; conditions: Gynecologic cancer cell panel viability, ATPlite luminescence, 48 h; series mostly up to 57.5 µM
Outline: as §1

Tov-21-G = assay: as above; conditions: Gynecologic cancer cell panel viability, ATPlite luminescence, 48 h; series mostly up to 57.5 µM
Outline: as §1

Tov112D = assay: as above; conditions: Gynecologic cancer cell panel viability, ATPlite luminescence, 48 h; series mostly up to 57.5 µM
Outline: as §1

[1] = Drug repurposing screens with cells derived from glioblastoma tumor samples (AID 1345199); conditions: GBM patient neurospheres viability, ATP luminescence, 48 h; also: nearly all actives have a fitted effect of over 40% in size; also: potency is read from the fitted curve at half-maximal effect
Outline: (§2)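 Four patient lines of CD133+ GBM neurospheres were screened at several concentrations; hits were retested in those lines plus three slower-growing GBM lines, using 48-hour treatment and ATP-based viability.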

[2] = qHTS assay to identify inhibitors of the type 1 interferon - major histocompatibility complex class I in skeletal muscle: Counter screen cell viability and HiBit confirmation (AID 1347412); conditions: iHSKM muscle cells + IFN-b, HiBiT or CellTiter-Glo, 24 h; Viability; at 45.9 µM (top of the series); also: nearly all actives have a fitted effect of over 60% in size
Text: Assay Submitter (PI): Travis B. Kinder Ph.D. & James Inglese Ph.D. Assay Development and Screening Technology Laboratory (ADST) National Center for Advancing Translational Sciences (NCATS), Rockville, MD National Institute of Health (NIH), Bethesda, Maryland Idiopathic inflammatory myopathies, collectively referred to as myositis, are a group of rare autoimmune diseases characterized by skeletal muscle inflammation, weakness, and usually accompanied by systemic pathologies of the skin, lungs, or vasculature. Current immunosuppressive therapies and glucocorticoids are often not curative and are accompanied by harsh side effects, especially in children with juvenile myositis. We initiated a drug repurposing and development program to identify more targeted, less toxic therapeutics to treat myositis. Although its cause is not known, muscle from a subset of patients have an abundance of the inflammatory type 1 interferon (IFN) and a down-stream product major histocompatibility complex class I (MHC class I), which are both thought to contribute to damage and weakness. We conducted quantitative high throughput screening on 6,576 compounds (4,679 unique) through a series of cell-based assays to identify those that inhibit the IFN-stimulated expression of MHC class I in muscle precursor cells (myoblasts). The compound identification and evaluation strategy utilized a primary screen with reporter-tagged MHC class I in genome-engineered myoblasts, ATP content counter screen for viability, HLA-ABC immunofluorescence secondary screen, and HLA-B RT-qPCR tertiary screen. The primary screen utilized CRISPR/Cas9 genome-engineering of immortalized human myoblasts, C25cl48, where a pro-luminescent reporter HiBit was fused to the C-terminus of endogenous MHC class I allele HLA-B*08:01 (HLA-B HiBit myoblasts). HiBit is an 11 amino acid fragment of NanoLuc luminescent reporter (Promega Corporation), and when complexed to the larger LgBit fragment, the reconstituted enzyme produces light in the presence of furimazine substrate (Schwinn et al., 2018). Briefly, HLA-B HiBit myoblasts were plated into 1536-well plates, treated with 4.0 ng/ml human IFN-beta and 650 inhibitory compounds identified from primary screening in a 12-point, 1:3 titration with a high final concentration of 46 uM. Compounds were pinned into duplicate plates, with one for HiBit confirmation and one for ATP content viability assay. After 24 hrs of treatment, cells were assayed by either Nano-Glo HiBiT Lytic Detection System (Promega) or CellTiter Glo (Promega), and luminescence measured by a ViewLux 1430 Ultra HTS (Perkin Elmer). References: Schwinn MK, Machleidt T, Zimmerman K, Eggers CT, Dixon AS, Hurst R, Hall MP, Encell LP, Binkowski BF, Wood K V. 2018. CRISPR-Mediated Tagging of Endogenous Proteins with a Luminescent Peptide. ACS Chem Biol 13:467-474. doi:10.1021/acschembio.7b00549
PROTOCOL TABLE (as described by Inglese et al., 2007) SEQUENCE No. (e.g., 1, 2, 3, etc.); […] (e.g., Cells, Incubation, Reagent, etc.); VALUE; DESCRIPTION 1a; Cells; 5 uL; Use a Multidrop Combi (Thermo Scientific) to seed 300 cells/well into 16 Greiner 1536 well white/solid bottom, high base, TC plates in 5 ul/well of iHSKM growth medium (GM) without dexamethasone into columns 1+2. […]

astro = assay: Drug repurposing screens with cells derived from glioblastoma tumor samples (AID 1345199); conditions: viability, ATP luminescence, 48 h; series mostly up to 45.9 µM; also: nearly all actives have a fitted effect of over 40% in size; also: potency is read from the fitted curve at half-maximal effect
Outline: as §2

[3] = at 45.9 µM (top of the series), tumour line B
[4] = at 45.9 µM (top of the series), tumour line D
[5] = at 46 µM (top of the series), tumour line A
[6] = at 46.1 µM (top of the series), tumour line C
% is scaled to controls: 0 for no effect and ±100 for the full control effect.

C[C@]12C=CC(=O)C=C1CC[C@H]1[C@@H]3C[C@@H](O)[C@](O)(C(=O)CO)[C@@]3(C)C[C@H](O)[C@@]12F
inactive: Potency (Hek293T) | Potency (JEG-3) | Potency (OV90) | Potency (PA-1) | Potency (SKOV3) | Potency (Tov-21-G) | Potency (Tov112D) | activity, negative = cell killing [1, 3] -11.4% | activity, negative = cell killing [1, 4] -6.95% | activity, negative = cell killing [1, 5] -27.1% | activity, negative = cell killing [1, 6] 7.27% | activity change, negative = inhibition [2] 8.47%

COc1ccc(CN(CCN(C)C)c2ccccn2)cc1
inactive: Potency (Hek293T) | Potency (JEG-3) | Potency (OV90) | Potency (PA-1) | Potency (SKOV3) | Potency (Tov-21-G) | Potency (Tov112D) | activity, negative = cell killing [1, 3] -3.6% | activity, negative = cell killing [1, 6] -2.37% | Potency (astro)
active: Potency ([1]; tumour line A) 35.5 µM

CCCN(CCC)C(=O)C(CCC(=O)O)NC(=O)c1ccccc1 (configuration not stated)
inactive: Potency (Hek293T) | Potency (JEG-3) | Potency (OV90) | Potency (PA-1) | Potency (SKOV3) | Potency (Tov-21-G) | Potency (Tov112D) | activity, negative = cell killing [1, 3] 1.78% | activity, negative = cell killing [1, 4] -1.59% | activity, negative = cell killing [1, 5] -28.4% | activity, negative = cell killing [1, 6] -13.4% | Potency (astro)

CN(C)C(=O)Oc1ccc[n+](C)c1
inactive: Potency (Hek293T) | Potency (JEG-3) | Potency (OV90) | Potency (PA-1) | Potency (SKOV3) | Potency (Tov-21-G) | Potency (Tov112D) | activity, negative = cell killing [1, 3] 5.33% | activity, negative = cell killing [1, 4] -8.24% | activity, negative = cell killing [1, 5] -28.3% | activity, negative = cell killing [1, 6] -15.6% | Potency (astro)

CCCOc1ccccc1-c1nc2n[nH]nc2c(=O)[nH]1
inactive: Potency (Hek293T) | Potency (JEG-3) | Potency (OV90) | Potency (PA-1) | Potency (SKOV3) | Potency (Tov-21-G) | Potency (Tov112D) | activity, negative = cell killing [1, 3] -4.45% | activity, negative = cell killing [1, 4] -8.24% | activity, negative = cell killing [1, 5] -28% | activity, negative = cell killing [1, 6] -19% | Potency (astro)

CSc1ccc(C(=O)c2[nH]c(=O)[nH]c2C)cc1
inactive: Potency (Hek293T) | Potency (JEG-3) | Potency (OV90) | Potency (PA-1) | Potency (SKOV3) | Potency (Tov-21-G) | Potency (Tov112D) | activity, negative = cell killing [1, 3] -10.8% | activity, negative = cell killing [1, 4] -20.6% | activity, negative = cell killing [1, 6] -21.1% | Potency (astro)

CC(=O)[C@@]1(O)CC[C@H]2[C@@H]3CCC4=CC(=O)CC[C@]4(C)[C@H]3CC[C@@]21C
inactive: Potency (Hek293T) | Potency (JEG-3) | Potency (OV90) | Potency (PA-1) | Potency (SKOV3) | Potency (Tov-21-G) | Potency (Tov112D) | activity, negative = cell killing [1, 3] -19.9% | activity, negative = cell killing [1, 4] -29.7% | activity, negative = cell killing [1, 6] -20.5% | Potency (astro)

CCCN1C[C@H](CSC)C[C@@H]2c3cccc4[nH]cc(c34)C[C@H]21
active: Potency ([1]; tumour line A) 7.94 µM
inactive: Potency (Hek293T) | Potency (JEG-3) | Potency (OV90) | Potency (PA-1) | Potency (SKOV3) | Potency (Tov-21-G) | Potency (Tov112D) | activity, negative = cell killing [1, 3] -27.2% | activity, negative = cell killing [1, 6] 15.8% | Potency (astro)
